Experimental data: publication PMC7862700, “An all-to-all approach to the identification of sequence-specific readers for epigenetic DNA modifications on cytosine”

Legend:
Experiment in all cases: DAPPL (digital affinity profiling via proximity ligation, sequencing); 10 mM Tris-HCl pH 7.5, 50 mM NaCl, 1 mM DTT, 4% glycerol, room temperature, 30 min; GST-TFs on glutathione beads, 16-mer random dsDNA library, 0.1% formaldehyde crosslink after washing; high values mean tight binding
Details in all cases: protein: recombinant; tags: N-terminal GST; dsDNA, one strand shown
FLI1 = target: T1, FLI1 (Homo sapiens, UniProt Q01543 1-452)
T1 sequence: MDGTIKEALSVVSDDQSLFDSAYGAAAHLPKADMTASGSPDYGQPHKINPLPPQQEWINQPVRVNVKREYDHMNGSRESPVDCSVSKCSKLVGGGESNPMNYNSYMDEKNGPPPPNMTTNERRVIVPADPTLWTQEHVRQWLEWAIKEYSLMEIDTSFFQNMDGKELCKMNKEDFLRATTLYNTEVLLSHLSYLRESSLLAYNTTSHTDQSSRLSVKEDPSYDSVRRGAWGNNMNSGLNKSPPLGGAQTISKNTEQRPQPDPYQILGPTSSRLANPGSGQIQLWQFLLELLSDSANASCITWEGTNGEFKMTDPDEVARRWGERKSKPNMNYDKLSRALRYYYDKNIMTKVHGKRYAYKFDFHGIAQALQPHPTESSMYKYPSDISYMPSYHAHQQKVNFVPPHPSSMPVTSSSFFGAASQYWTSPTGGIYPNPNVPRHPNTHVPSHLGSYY
Summary of the method: (§1)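 Human transcription factors fused to GST were expressed in yeast, captured on glutathione beads, given DNA barcodes and pooled with a GST-only negative control. Pools were incubated with 200 nmole of a 16-mer random double-stranded DNA library in Tris/NaCl/DTT/glycerol buffer at room temperature for 30 min. They were then washed, crosslinked with 0.1% formaldehyde, proximity-ligated (BsaI/T4 ligase, 1 h, 37 °C), PCR-amplified and sequenced on an Illumina NextSeq500. Binding signal is each 6-mer's read frequency for a factor divided by its frequency for the GST control.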

ELK1 = target: T2, ELK1 (Homo sapiens, UniProt P19419 1-428)
T2 sequence: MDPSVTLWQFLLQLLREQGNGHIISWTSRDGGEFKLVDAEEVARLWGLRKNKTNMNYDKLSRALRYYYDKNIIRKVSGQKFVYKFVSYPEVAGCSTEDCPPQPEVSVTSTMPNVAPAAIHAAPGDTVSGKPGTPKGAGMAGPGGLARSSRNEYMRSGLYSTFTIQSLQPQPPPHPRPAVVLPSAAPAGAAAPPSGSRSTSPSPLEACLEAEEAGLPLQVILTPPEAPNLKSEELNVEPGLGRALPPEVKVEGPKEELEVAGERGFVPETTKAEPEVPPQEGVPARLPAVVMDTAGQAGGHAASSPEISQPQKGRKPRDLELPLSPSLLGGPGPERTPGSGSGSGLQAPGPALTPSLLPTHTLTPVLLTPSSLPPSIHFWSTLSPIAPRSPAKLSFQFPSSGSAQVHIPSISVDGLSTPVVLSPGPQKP
Summary of the method: as §1

GABPA = target: T3, GABPA (Homo sapiens, UniProt Q06546 1-454)
T3 sequence: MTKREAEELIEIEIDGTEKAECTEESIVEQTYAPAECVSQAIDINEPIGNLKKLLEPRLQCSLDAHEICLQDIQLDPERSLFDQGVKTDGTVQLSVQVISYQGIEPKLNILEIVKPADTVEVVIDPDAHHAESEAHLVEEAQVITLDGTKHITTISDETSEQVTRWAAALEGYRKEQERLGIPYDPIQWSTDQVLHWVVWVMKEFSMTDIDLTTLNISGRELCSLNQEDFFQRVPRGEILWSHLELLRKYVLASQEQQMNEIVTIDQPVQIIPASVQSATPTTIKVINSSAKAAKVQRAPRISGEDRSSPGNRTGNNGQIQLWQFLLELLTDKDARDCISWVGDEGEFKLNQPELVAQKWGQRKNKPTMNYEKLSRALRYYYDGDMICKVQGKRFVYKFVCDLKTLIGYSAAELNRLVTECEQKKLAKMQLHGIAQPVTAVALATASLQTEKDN
Summary of the method: as §1

ERG = target: T4, ERG (Homo sapiens, UniProt P11308 1-479)
T4 sequence: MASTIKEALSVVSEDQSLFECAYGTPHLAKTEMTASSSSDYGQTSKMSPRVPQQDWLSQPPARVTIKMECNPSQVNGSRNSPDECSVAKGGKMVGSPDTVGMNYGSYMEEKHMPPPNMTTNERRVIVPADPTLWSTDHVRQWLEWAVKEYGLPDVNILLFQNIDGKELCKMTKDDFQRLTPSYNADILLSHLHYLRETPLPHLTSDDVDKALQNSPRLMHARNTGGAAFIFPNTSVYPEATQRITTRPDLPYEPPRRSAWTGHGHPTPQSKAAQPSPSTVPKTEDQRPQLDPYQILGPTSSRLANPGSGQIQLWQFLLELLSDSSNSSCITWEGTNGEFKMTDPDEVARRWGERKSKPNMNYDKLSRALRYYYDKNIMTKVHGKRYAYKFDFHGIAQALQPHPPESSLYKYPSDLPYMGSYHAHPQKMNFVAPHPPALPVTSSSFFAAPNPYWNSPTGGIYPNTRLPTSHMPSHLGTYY
Summary of the method: as §1

ELF1 = ELF1 (Homo sapiens, UniProt P32519 1-619)
Chain of ELF1 (P32519 whole entry): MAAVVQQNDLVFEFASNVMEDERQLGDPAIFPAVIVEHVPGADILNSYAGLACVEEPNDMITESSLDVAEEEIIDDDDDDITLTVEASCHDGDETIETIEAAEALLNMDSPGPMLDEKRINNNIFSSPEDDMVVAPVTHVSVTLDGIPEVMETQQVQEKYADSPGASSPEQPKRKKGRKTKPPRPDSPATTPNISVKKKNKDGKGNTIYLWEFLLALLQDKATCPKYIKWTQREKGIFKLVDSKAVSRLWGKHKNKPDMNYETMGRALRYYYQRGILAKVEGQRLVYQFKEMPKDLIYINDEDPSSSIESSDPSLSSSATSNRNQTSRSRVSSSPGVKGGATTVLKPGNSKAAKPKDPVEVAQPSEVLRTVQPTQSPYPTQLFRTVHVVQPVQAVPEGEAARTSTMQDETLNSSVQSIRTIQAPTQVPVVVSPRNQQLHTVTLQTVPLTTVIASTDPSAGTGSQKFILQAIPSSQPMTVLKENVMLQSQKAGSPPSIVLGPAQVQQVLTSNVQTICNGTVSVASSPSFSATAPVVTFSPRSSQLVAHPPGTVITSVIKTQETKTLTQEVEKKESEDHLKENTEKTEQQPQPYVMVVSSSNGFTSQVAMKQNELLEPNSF
Summary of the method: as §1

EHF = target: T5, EHF (Homo sapiens, UniProt Q9NZC4 1-300)
T5 sequence: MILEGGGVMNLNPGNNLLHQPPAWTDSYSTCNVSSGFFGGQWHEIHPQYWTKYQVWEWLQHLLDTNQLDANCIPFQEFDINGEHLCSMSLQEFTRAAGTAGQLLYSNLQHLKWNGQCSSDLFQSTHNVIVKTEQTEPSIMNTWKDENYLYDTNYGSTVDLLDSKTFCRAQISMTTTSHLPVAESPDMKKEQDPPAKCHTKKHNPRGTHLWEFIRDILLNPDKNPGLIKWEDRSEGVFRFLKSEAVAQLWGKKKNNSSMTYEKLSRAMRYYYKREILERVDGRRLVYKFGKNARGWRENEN
Summary of the method: as §1

SPI1 = SPI1 (Homo sapiens, UniProt P17947 1-270)
Summary of the method: as §1

SPIB = SPIB (Homo sapiens, UniProt Q01892 1-262)
Chain of SPIB (Q01892 whole entry): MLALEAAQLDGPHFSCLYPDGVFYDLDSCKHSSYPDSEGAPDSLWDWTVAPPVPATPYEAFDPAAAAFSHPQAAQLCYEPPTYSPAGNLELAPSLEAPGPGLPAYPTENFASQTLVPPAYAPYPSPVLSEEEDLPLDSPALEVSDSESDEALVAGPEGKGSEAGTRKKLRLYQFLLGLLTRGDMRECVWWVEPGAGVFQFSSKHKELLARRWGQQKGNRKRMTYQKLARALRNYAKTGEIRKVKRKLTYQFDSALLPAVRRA
Summary of the method: as §1

ELK3 = target: T6, ELK3 (Homo sapiens, UniProt P41970 1-407)
T6 sequence: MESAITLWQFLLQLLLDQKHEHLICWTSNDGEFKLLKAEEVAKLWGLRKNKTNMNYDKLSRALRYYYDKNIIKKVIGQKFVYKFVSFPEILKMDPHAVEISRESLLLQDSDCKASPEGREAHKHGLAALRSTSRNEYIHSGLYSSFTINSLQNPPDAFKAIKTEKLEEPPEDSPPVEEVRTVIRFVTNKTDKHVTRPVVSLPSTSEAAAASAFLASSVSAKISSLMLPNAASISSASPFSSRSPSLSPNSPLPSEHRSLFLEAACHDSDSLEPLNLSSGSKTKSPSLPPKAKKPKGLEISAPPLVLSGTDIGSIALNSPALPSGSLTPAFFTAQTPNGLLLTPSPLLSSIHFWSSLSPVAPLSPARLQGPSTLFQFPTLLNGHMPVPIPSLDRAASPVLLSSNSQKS
Summary of the method: as §1

FEV = target: T7, FEV (Homo sapiens, UniProt Q99581 1-238)
T7 sequence: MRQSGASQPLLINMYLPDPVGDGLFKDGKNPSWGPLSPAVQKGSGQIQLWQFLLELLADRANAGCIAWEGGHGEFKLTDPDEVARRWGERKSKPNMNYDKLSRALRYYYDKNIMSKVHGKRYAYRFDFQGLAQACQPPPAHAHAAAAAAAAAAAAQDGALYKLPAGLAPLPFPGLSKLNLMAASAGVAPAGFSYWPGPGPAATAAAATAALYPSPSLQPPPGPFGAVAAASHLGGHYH
Summary of the method: as §1

ETV5 = ETV5 (Homo sapiens, UniProt P41161 1-510)
Chain of ETV5 (P41161 whole entry): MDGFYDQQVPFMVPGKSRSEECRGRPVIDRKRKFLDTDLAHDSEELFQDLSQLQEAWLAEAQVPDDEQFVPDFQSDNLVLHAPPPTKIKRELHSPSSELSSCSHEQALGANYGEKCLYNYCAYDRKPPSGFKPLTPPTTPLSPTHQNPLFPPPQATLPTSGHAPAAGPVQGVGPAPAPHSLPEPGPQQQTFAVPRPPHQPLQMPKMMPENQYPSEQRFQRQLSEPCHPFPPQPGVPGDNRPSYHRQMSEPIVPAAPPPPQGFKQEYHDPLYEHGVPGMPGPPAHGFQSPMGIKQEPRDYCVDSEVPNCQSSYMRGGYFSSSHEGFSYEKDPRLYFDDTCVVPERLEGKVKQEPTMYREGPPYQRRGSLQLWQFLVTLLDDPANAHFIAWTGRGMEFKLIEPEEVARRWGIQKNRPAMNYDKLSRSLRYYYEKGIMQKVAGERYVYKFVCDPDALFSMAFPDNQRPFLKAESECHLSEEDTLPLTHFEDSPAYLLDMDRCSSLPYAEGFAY
Summary of the method: as §1

SPIC = target: T8, SPIC (Homo sapiens, UniProt Q8N5J4 1-248)
T8 sequence: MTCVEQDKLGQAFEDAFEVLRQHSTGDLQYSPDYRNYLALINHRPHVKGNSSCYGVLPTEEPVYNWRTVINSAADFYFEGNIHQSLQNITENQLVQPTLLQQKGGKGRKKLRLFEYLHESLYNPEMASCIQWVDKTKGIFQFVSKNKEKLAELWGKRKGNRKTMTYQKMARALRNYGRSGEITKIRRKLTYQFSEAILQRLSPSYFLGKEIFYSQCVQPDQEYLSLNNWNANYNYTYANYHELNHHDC
Summary of the method: as §1

ELF4 = ELF4 (Homo sapiens, UniProt Q99607 1-663)
Chain of ELF4 (Q99607 whole entry): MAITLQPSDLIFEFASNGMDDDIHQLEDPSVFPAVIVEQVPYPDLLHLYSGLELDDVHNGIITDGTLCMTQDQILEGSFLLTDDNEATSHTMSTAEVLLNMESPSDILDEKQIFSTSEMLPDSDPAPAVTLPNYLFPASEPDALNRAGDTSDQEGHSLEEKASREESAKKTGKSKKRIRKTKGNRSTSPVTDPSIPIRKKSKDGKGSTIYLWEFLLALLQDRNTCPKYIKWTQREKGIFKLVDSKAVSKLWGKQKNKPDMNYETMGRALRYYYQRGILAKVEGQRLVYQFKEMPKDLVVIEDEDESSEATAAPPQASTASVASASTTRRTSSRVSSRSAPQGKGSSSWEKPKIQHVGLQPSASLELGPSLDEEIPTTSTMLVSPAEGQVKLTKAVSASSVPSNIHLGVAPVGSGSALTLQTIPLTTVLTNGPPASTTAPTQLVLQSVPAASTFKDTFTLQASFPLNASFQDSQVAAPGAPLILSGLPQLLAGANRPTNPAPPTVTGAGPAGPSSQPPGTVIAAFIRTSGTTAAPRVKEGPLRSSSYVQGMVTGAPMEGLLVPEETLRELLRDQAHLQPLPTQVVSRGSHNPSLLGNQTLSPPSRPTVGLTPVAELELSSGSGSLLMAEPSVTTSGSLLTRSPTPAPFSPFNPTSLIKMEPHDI
Summary of the method: as §1

ELK4 = target: T9, ELK4 (Homo sapiens, UniProt P28324-2 1-405)
T9 sequence: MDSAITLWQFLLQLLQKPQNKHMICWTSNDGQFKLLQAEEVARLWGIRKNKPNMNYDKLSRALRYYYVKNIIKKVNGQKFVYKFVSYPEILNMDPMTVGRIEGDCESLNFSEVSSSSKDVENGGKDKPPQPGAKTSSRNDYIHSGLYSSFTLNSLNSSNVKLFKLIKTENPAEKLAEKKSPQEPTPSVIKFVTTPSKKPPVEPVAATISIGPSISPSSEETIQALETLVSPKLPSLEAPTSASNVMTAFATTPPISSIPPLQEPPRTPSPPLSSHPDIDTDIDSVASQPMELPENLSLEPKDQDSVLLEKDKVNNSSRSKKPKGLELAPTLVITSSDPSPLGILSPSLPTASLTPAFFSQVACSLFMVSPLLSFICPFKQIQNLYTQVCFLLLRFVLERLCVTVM
Summary of the method: as §1

ETV2 = target: T10, ETV2 (Homo sapiens, UniProt O00321 1-342)
T10 sequence: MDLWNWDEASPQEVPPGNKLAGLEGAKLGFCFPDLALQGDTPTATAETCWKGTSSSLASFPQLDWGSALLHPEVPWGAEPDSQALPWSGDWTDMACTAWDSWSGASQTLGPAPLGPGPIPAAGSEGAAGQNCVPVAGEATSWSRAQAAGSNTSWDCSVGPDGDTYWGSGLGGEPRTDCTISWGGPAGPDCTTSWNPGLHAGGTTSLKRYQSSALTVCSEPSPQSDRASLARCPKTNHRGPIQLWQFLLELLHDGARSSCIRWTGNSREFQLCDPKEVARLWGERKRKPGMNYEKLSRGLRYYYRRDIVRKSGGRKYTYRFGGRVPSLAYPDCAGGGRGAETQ
Summary of the method: as §1

ELF3 = target: T11, ELF3 (Homo sapiens, UniProt P78545 1-371)
T11 sequence: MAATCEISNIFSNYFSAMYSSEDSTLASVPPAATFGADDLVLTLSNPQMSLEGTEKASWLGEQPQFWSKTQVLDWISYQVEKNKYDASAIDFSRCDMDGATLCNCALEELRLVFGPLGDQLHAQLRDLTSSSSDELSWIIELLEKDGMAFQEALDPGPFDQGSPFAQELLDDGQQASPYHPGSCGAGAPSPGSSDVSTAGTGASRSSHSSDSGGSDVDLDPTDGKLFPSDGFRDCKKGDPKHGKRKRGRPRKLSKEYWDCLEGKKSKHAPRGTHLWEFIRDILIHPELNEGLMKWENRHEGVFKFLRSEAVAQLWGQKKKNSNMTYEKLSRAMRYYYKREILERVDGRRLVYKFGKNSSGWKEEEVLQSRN
Summary of the method: as §1

ETV1 = ETV1 (Homo sapiens, UniProt P50549 1-477)
Chain of ETV1 (P50549 whole entry): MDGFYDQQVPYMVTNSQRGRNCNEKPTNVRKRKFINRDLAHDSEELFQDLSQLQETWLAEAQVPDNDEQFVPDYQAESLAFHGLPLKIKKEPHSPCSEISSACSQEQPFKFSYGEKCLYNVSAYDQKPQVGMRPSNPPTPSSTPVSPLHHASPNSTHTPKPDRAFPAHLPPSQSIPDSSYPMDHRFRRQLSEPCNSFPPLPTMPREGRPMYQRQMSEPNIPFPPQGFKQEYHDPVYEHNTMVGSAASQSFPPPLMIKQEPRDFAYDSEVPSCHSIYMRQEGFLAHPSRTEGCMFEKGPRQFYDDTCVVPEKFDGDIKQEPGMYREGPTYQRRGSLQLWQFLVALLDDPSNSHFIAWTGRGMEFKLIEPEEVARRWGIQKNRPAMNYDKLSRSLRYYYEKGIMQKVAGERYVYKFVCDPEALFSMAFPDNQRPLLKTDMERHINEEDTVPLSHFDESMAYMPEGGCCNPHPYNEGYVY
Summary of the method: as §1

| Sequence | binding signal (FLI1) | binding signal (ELK1) | binding signal (GABPA) | binding signal (ERG) | binding signal (ELF1) | binding signal (EHF) | binding signal (SPI1) | binding signal (SPIB) | binding signal (ELK3) | binding signal (FEV) | binding signal (ETV5) | binding signal (SPIC) | binding signal (ELF4) | binding signal (ELK4) | binding signal (ETV2) | binding signal (ELF3) | binding signal (ETV1) |
| --- | --- | --- | --- | --- | --- | --- | --- | --- | --- | --- | --- | --- | --- | --- | --- | --- | --- |
| GTTTCA | 1.34 fold enrichment (6-mer frequency, TF over GST control) | 1.27 fold enrichment (6-mer frequency, TF over GST control) | 1.35 fold enrichment (6-mer frequency, TF over GST control) | 1.3 fold enrichment (6-mer frequency, TF over GST control) | 1.4 fold enrichment (6-mer frequency, TF over GST control) | 1.3 fold enrichment (6-mer frequency, TF over GST control) | 1.32 fold enrichment (6-mer frequency, TF over GST control) | 1.24 fold enrichment (6-mer frequency, TF over GST control) | 1.44 fold enrichment (6-mer frequency, TF over GST control) | 1.31 fold enrichment (6-mer frequency, TF over GST control) | 1.26 fold enrichment (6-mer frequency, TF over GST control) | 1.06 fold enrichment (6-mer frequency, TF over GST control) | 1.33 fold enrichment (6-mer frequency, TF over GST control) | 1.28 fold enrichment (6-mer frequency, TF over GST control) | 1.15 fold enrichment (6-mer frequency, TF over GST control) | 1.28 fold enrichment (6-mer frequency, TF over GST control) | 1.43 fold enrichment (6-mer frequency, TF over GST control) |
| CCGCCC | 1.33 fold enrichment (6-mer frequency, TF over GST control) | 1.39 fold enrichment (6-mer frequency, TF over GST control) | 1.27 fold enrichment (6-mer frequency, TF over GST control) | 1.29 fold enrichment (6-mer frequency, TF over GST control) | 1.35 fold enrichment (6-mer frequency, TF over GST control) | 1.29 fold enrichment (6-mer frequency, TF over GST control) | 1.17 fold enrichment (6-mer frequency, TF over GST control) | 1.19 fold enrichment (6-mer frequency, TF over GST control) | 1.48 fold enrichment (6-mer frequency, TF over GST control) | 1.38 fold enrichment (6-mer frequency, TF over GST control) | 1.34 fold enrichment (6-mer frequency, TF over GST control) | 1.33 fold enrichment (6-mer frequency, TF over GST control) | 1.4 fold enrichment (6-mer frequency, TF over GST control) | 1.08 fold enrichment (6-mer frequency, TF over GST control) | 1.2 fold enrichment (6-mer frequency, TF over GST control) | 1.28 fold enrichment (6-mer frequency, TF over GST control) | 1.26 fold enrichment (6-mer frequency, TF over GST control) |
